The values that follow come from PubChem BioAssay (NCI).

About 83,000 compounds went through this panel and 20% of them were active in at least one assay; those are over-represented in the sample as a whole.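 Cell lines were cultured in 96-well plates, exposed to a single compound concentration, and assessed for percent growth 48 hours later.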 A number with no mark means an inactive call. Active and inactive are the calls of the source. Rule for the calls: active = growth percent below 10; inactive = the rest.

This assay relates to HL-60(TB) leukemia. Briefly: NCI-60 one-dose screen, 48 h (100 = growth as untreated, 0 = no growth, -100 = all killed). To be noted: 10 µM unless noted.

Turning to `O=C(O)C1CCC(=O)N1C(=O)OCc1ccccc1` (stereo unspecified), the growth is 84.1%.
The result for `CSc1nc2sc3c(c2c(=O)n1-c1ccc(C(C)C)cc1)CCC(=O)C3` reads 6.88% (active); that for `COc1ccc(C(=O)O)cc1.[Ag]`, -46% (active).
As for `Nc1ccc(/C=N/Nc2ccnc3c(O)cccc23)c2cccnc12`, the growth was 17.9%.
As for `COc1ccc(C(O)c2cc3c(N)c(C(=O)Nc4cccc(Cl)c4C)sc3nc2C)cc1` (stereo unspecified), the figure is -51% (active); as for `Cc1[nH]c(C2CC(c3ccc(C(F)(F)F)c(F)c3)=NN2C)c(C)c1C(=O)NCC(F)(F)F` (stereo unspecified), 97.1%; as for `CCOC(=O)C(COS(C)(=O)=O)(COS(C)(=O)=O)C(=O)OCC`, 104%.
As for `CCOC(=O)c1cc(C(=O)c2ccc(OC)c(OC)c2)n2c1ccc1ccccc12`, the figure is 99.8%; as for `O=[N+]([O-])c1cc2c(cc1Br)C1C(C3C2C(Cl)(Cl)C(Cl)=C(Cl)C3(Cl)Cl)C(Cl)(Cl)C(Cl)=C(Cl)C1(Cl)Cl` (stereo unspecified), 110%; as for `Cc1ccccc1Nc1cc(O)c2c(=O)cc(-c3ccccc3)oc2c1`, 8.58% (active).
The result for `O=C(N=Nc1c(O)[nH]c2ccccc12)c1cc(-c2ccccc2)on1` reads 97.5%; that for `C/C(Cc1ccc(Cl)cc1)=C(/c1ccc(Cl)cc1)c1ccc(OCCN2CCCC2)cc1`, 54.7%; that for `Nc1c(Cl)cc2c(c1Br)C(=O)c1ccccc1C2=O`, 70.7%.
Take `CC1=CC(=O)c2ccccc2C1=O`: the growth is 106%.
The result for `CCCN=C(N)c1ccc(NC(=O)c2ccc(C(=O)Nc3ccc(C(N)=NCCC)cc3)cc2)cc1` reads 77%; that for `Nc1ccccc1SC1CC(=O)N(c2ccc(I)cc2)C1=O` (stereo unspecified), 65.6%; that for `O=C(CCCCCCN1CC(=O)N2[C@H](c3ccc(Br)cc3)c3[nH]c4ccccc4c3C[C@@H]2C1=O)NO`, 5.8% (active).
As for `CCN(C(=O)Nc1cccc2ccccc12)c1ccccc1`, the figure is 102%; as for `COc1cc2nc3cc([N+](=O)[O-])ccc3c(NCCNCC(C)O)c2cc1OC` (stereo unspecified), -16.8% (active).
The result for `COc1ccc(C(=O)Nc2ncc(Cc3ccc(Cl)cc3)s2)cc1` reads -11% (active).
Turning to `O=C1Nc2ccccc2C12C=C(c1ccccc1)Nc1c2c(-c2ccccc2)nn1-c1ccccc1` (stereo unspecified), the growth is 5.77% (active).
As for `Nc1cc2c(cc1Cl)C(=O)c1ccccc1C2=O`, the figure is 81%; as for `C1CCCCNCCC1`, 114%.
As for `Clc1cccc(Cl)c1C(Nc1nc2ccccc2s1)Nc1nc2ccccc2s1`, the figure is 105%; as for `O=C(NCCN1CCCC1)n1cc(-c2ccncc2)c(-c2cc(O)cc(Cl)c2)n1`, 95%; as for `Cc1ccc(Nc2oc(-c3ccccc3)nc2[P+](c2ccccc2)(c2ccccc2)c2ccccc2)cc1`, -32.5% (active).
As for `NC(=O)c1ccc2nc3c(n2c1)C(=O)C(=O)c1ccccc1-3`, the figure is -42.2% (active); as for `CCCCCCCCCCC(=O)CCCCCCCCCC`, 95.4%; as for `Cc1ccc(C)c(-n2c(-c3ccc(Br)cc3)csc2=NC(=O)c2ccccc2F)c1`, -21.6% (active).
As for `CC(=O)Nc1ccc(C(=O)COc2cccc(/C=C3\CCc4ccccc4C3=O)c2)cc1`, the growth was 89.2%.
In the case of `CCCCCCNC(=O)Nc1ncnc2c1ncn2-c1ccccc1`, the growth is 109%.
With `CC[N+](CC)=c1ccc2nc3c(cc(NCc4ccccc4)c4ccccc43)oc-2c1`, the growth is -41.2% (active).
As for `O=C(NCCc1ccccc1)Nc1ccc2cc3ccc(NC(=O)NCCc4ccccc4)cc3nc2c1`, the figure is -46.9% (active); as for `O=C1NN(c2ccccc2)C(c2cccnc2)=N/C1=C\c1cccnc1`, 104%; as for `O=C1/C(=C/c2ccc(Cl)c(Cl)c2)CN(C(=O)CCN2CCC(=NO)CC2)C/C1=C\c1ccc(Cl)c(Cl)c1`, -16% (active).
Regarding `CC1CC2Oc3ccc(Cl)cc3C(=O)N2O1` (stereo unspecified), the growth is 110%.
The result for `COCCNC(C)=O` reads 107%; that for `NC(=NCCCOc1ccc(F)cc1)Nc1ccc(Cl)c(Cl)c1`, 48.2%.
As for `CN(Cc1ccccc1)c1nc(Cl)c(C2CC(c3ccc(Cl)cc3)=NN2c2cc(Cl)cc(Cl)c2)s1` (stereo unspecified), the figure is 102%; as for `CC1=C(C(=O)OCC2CCN(C(=O)OC(C)(C)C)CC2)[C@H](c2cccc(C#N)c2)C2=C(CC(C)(C)CC2=O)N1`, 27.5%; as for `Oc1ccc(-c2nc3ccc4[nH]ncc4c3c3c2CCCC3)c(F)c1`, 0.236% (active).
For `CCN(CC)c1ccc(C2CC(c3cc(OC)c(OC)c(OC)c3)=NN2)cc1` (stereo unspecified), the growth was -35.1% (active).
The result for `C=CCNc1ccc2c3c(cccc13)C(=O)N(CC=C)C2=O` reads 102%; that for `Cc1cc2nc(CN)[nH]c2cc1C`, 96.6%; that for `CCCCCCNc1nc(NCCCCCC)c2[nH]c(NCCCCCC)nc2n1`, -60.2% (active).
As for `COc1cccc(/C=C2\Oc3cc(OCCCN4CCCC4)ccc3C2=O)c1`, the figure is 81%; as for `COc1ccc(-c2cc(-c3ccccc3)nc(N3CCN(CCNc4ccnc5cc(Cl)ccc45)CC3)n2)cc1`, -39.8% (active); as for `CC(C)=CCC[C@](C)(O)[C@H]1CC[C@]2(C)[C@@H]1CC[C@@H]1[C@@]3(C)CC[C@H](OC(=O)CCC(=O)O)C(C)(C)[C@@H]3CC[C@]12C`, 4.34% [100 µM] (active).
As for `COc1ccc(S(=O)(=O)N(Cc2ccc3c(n2)C=CC(C)(C)O3)C2CCC2)cc1OC`, the figure is -13.5% (active).
With `CC(/C=N/NC(N)=S)Cc1ccc(C(C)C)cc1` (stereo unspecified), the growth was 44.3%.
As for `Cc1cccc(CNc2c3ccccc3nc3ccccc23)c1`, the figure is 12.5%; as for `O=S(=O)(Cc1cccc2c(CS(=O)(=O)c3ccc(Cl)cc3)cccc12)c1ccc(Cl)cc1`, 93.5%.
As for `COc1cc(C(=O)N/N=C/c2ccc(N(C)C)cc2)cc(OC)c1OC`, the figure is -20% (active).
The result for `CC(C)[C@]12O[C@H]1[C@@H]1O[C@]13[C@]1(O[C@H]1C[C@H]1C4=C(CC[C@@]13C)C(=O)OC4)[C@@H]2OC(=O)CN(C)C` reads -24.3% (active); that for `Nc1nc(SCC2(CCl)COC2)c2[nH]cnc2n1`, 105%; that for `C=CC(=O)Nc1cccc(C)c1Nc1cc(-c2cccnc2Cc2c(C)c(OC)cc(OC)c2C)ncn1`, -23% (active).
`COc1ccc2c(c1)OC1=C(C(=O)OC1)C2c1cc(OC)c2c(c1)OCO2` (stereo unspecified): the growth is -13% (active).
With `COc1ccc(-c2nc3sccn3c2/C=C/C(=O)c2cc(OC)c(OC)c(OC)c2)cc1OC`, the growth is 6.14% (active).
As for `CN(C)CCOc1ccc2c(c1)C(=O)/C(=C\c1ncc([N+](=O)[O-])n1C)C2`, the figure is -51.8% (active); as for `CC(/C=N/N1C(=O)c2ccccc2C1=O)c1ccccc1` (stereo unspecified), 108%; as for `CC1(C)CC(=O)C2=C(C1)N(c1ccc(F)cc1F)C(N)=C(C#N)C2c1cc(Br)ccc1F` (stereo unspecified), 99.4%.
As for `Cc1ccc(S(=O)(=O)N2CCC(=O)c3ccccc32)cc1`, the figure is 60.3%; as for `C/C(=C(/c1ccc(O)cc1)c1ccc(OCCN(C)C)cc1)c1ccccc1`, 76%.
As for `Oc1cc(Cl)ccc1Cc1ccc(Cl)cc1O`, the figure is 41.4%; as for `COc1cc(/C=C/c2cc(O)c3cc(C(C)=O)c(=O)oc3c2)cc2c1O[C@]1(C)CC[C@@H](O)C(C)(C)[C@H]1C2`, 4.64% (active).
As to `CC(=O)c1cc(C(=O)c2ccc3c(c2)Sc2ccccc2N3)n2ccccc12`, the growth was 14.3%.
The result for `Nc1ccc2ccc(N)cc2c1` reads 97.4%; that for `CCOC(=O)C1=C(CSC(=S)N(C2CCCCC2)C2CCCCC2)N(C)C(=O)NC1c1ccccc1` (stereo unspecified), 15.3%.
As for `Cc1ccccc1NC(=O)CN(C)C`, the figure is 87.9%; as for `CCCCn1c(NC(C)=O)c(S(=O)(=O)c2ccccc2)c2nc3ccccc3nc21`, 88.5%.
Take `[2H]c1nc(Nc2ncc(F)c(-c3cc(F)c4nc(C)n(C(C)C)c4c3)n2)c([2H])c([2H])c1CN1CCN(CC)CC1`: the growth is 24.6%.
The result for `Oc1c(N=Nc2nn[nH]n2)ccc2ccccc12` reads 98.2%; that for `O=C(CCCCC(=O)Nc1ccc2c(c1)/C(=C/c1ccc[nH]1)C(=O)N2)NO`, 107%; that for `COc1ccc(/C(C)=C(/c2ccc(OCCCN(C)C)cc2)c2ccc(OC(=O)c3ccccc3)cc2)cc1`, 62.8%.
Turning to `COc1ccc(/C=C/C(=O)c2cc3c(N)c(C(=O)Nc4ccccc4)sc3nc2C)cc1`, the growth is 2.92% (active).
As for `Cc1ccc(/C(=N\N=C(N)N)c2ccccc2)cc1`, the figure is -41.6% (active); as for `Cc1ccc([N+](=O)[O-])cc1NC(=O)Nc1cccc(F)c1`, 58.7%.
As for `COc1ccc(/C=C/C(C)=N/OCC(=O)O)cc1`, the figure is 89.1%; as for `O=C(/C=C/c1ccccc1)c1ccc(O)c(CN2CCN(c3cc4c(cc3F)c(=O)c(C(=O)O)cn4C3CC3)CC2)c1`, -6% (active).
The result for `CN(C)c1ccc(C2CC(c3ccccc3)=NN2/C=C2\SC(=O)NC2=O)cc1` (stereo unspecified) reads 84.7%.
On to `Clc1ccc(-c2nc(-c3ccco3)cn3ccnc23)cc1`, for which the growth is 102%.
